# Screening results deposited in PubChem by Sanford-Burnham Center for Chemical Genomics.
# Shown are actives, neighbours in structure and some others; about 4% of the full set was active somewhere.
# tim10-1 inh – growth inhibitors of tim10-1 mutant yeast, primary screen, luminescence, uHTS. S. cerevisiae tim10-1 ts strain growth, BacTiter-Glo, 24 h. inhibition, % at 20 µM. hit rate 2.2% among 330,000. AID 463190, 2010;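 active means inhibition of at least 40%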;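 further: mutant grown at 25 °C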
# NALP3 yeast inh – NALP3 inflammasome inhibitors in reconstituted yeast, primary screen, luminescence, uHTS | Yeast reconstituted NLRP3/ASC/caspase-1, beta-gal luminescence, 24 h | inhibition, % at 10 µM | hit rate 0.39% among 330,000 | AID 2825, 2010;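 active means inhibition of 50% or more; inactive means inhibition below 50%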
# TIM10 inh – growth inhibitors of isogenic TIM10 control yeast, primary screen, counter-screen for tim10-1 yeast inhibitor project, luminescence, uHTS. S. cerevisiae TIM10 strain growth, BacTiter-Glo luminescence, 24 h. inhibition, % at 10 µM. hit rate 1.4% among 330,000. AID 463195, 2010;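 active means inhibition of 40% or more at the single tested concentration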;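 further: wild-type TIM10 isogenic control strain grown at permissive 25 °C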
# NALP1 yeast inh – NALP1 inflammasome inhibitors in reconstituted yeast, colorimetric, S. cerevisiae, triplicate retest; inhibition, % at 10 µM; hit rate 0.61% among 280,000; S. cerevisiae NALP1/ASC/caspase-1 growth, X-gal OD620, 72 h; in the data active means inhibition mostly above about 24%, no sharp cut-off; inactive means mostly below about 32%
# tim23-1 inh – growth inhibitors of tim23-1 mutant yeast, primary screen, luminescence, uHTS. S. cerevisiae tim23-1 growth, BacTiter-Glo luminescence, 24 h. inhibition, % at 20 µM. hit rate 1.3% among 330,000. AID 463212, 2010;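 active means growth inhibition of the mutant yeast at or above 50%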;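 further: temperature-sensitive mutant grown at 25 °C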
# tim10-1 conf – growth inhibitors of tim10-1 mutant yeast, confirmation, single concentration, luminescence, S. cerevisiae | AID 463213, 2010 | hit rate 56% among 7,400 | inhibition, % at 20 µM | S. cerevisiae tim10-1 ts strain growth, BacTiter-Glo, 24 h | shares compounds with tim10-1 inh;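 active means inhibition of yeast growth at or above a set limit in either of two repeat tests at 20 µM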;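 further: tim10-1 mutant grown at permissive 25 °C to find synthetic lethal compounds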
# TIM10 conf – growth inhibitors of wild-type TIM10 yeast, confirmation, counter-screen for tim10-1 synthetic lethality project, single concentration, luminescence, S. cerevisiae; shares compounds with TIM10 inh; S. cerevisiae tim10 strain growth, BacTiter-Glo luminescence, 24 h; inhibition, % at 10 µM; hit rate 63% among 4,600; AID 463215, 2010;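 active means inhibition of yeast growth at or above a set limit in either of two replicates at 10 µM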; further: this counterscreen used the strain with wild-type TIM10
# tim23-1 conf – tim23-1 mutant yeast growth inhibitors, confirmation, luminescence, single concentration | shares compounds with tim23-1 inh | hit rate 83% among 4,400 | S. cerevisiae tim23-1 growth, BacTiter-Glo luminescence, 24 h | AID 463218, 2010 | inhibition, % at 20 µM;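 active means inhibition above about 39% in either of two replicate wells at 20 µM, limit read from the data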;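 further: temperature-sensitive tim23-1 mutant grown at 25 °C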
# Hits are given with their value; n = inactive; x = no result shown.
SMILES,tim10-1 inh,NALP3 yeast inh,TIM10 inh,NALP1 yeast inh,tim23-1 inh,tim10-1 conf,TIM10 conf,tim23-1 conf
O=C1C(N2CCOCC2)=C(n2nnc3ccccc32)C(=O)c2ccccc21,64,n,78,n,83,60,69,89
CCCn1c(NC(=O)c2ccc([N+](=O)[O-])o2)nc2ccccc21,54.8,n,41.4,x,50.5,48.8,60.9,58.1
COc1ccccc1Nc1ccc(NC(=O)c2cccc([N+](=O)[O-])c2C)cc1,n,n,n,n,n,x,x,x
CCCCn1c(-c2csc3ccccc23)n[nH]c1=S,n,n,n,n,n,x,x,x
CCCn1nc([N+](=O)[O-])c(C(C#N)c2nc3ccccc3s2)c(Cl)c1=O (stereo not given),72.9,n,68.0,n,72.3,62.2,88.5,n
Cc1[nH]c2ccccc2c1C(=O)C(=O)NC1CC(=O)N(c2ccc(F)cc2)C1 (stereo not given),n,n,n,x,n,x,x,x
O=C(c1ccc(O)cc1)c1ccc(O)cc1O,n,n,n,x,n,x,x,x
N/C(Cc1ccc(Cl)cc1Cl)=N\OC(=O)Cc1ccccc1,52,n,86,n,75,n,88,61
CCN(CC(=O)Nc1ccc(OC)cc1)C(=O)CN1C(=O)NC(C)(c2ccc3ccccc3c2)C1=O (stereo not given),n,n,n,n,n,x,x,x
CN(CCNC(=O)C1CCN(c2ncnc3c2nc2n3CCCCC2)CC1)Cc1ccccc1,n,n,n,n,n,x,x,x
O=C(Oc1ccc(NC(=O)c2cc3c(cc2Br)OCO3)cc1)c1ccccc1,n,n,n,n,n,x,x,x
CC(=O)Nc1ccc2nc(-c3ccco3)[nH]c2c1,n,n,n,n,n,x,x,x
O=c1cc(-c2cccs2)oc2ccc(Cl)cc12,n,n,n,n,n,x,x,x
CCOc1cccc(NC(=O)/C(C#N)=C\c2cccnc2)c1,61.3,n,51.6,n,80.9,40.2,47.9,79.3
Cc1nc(-c2ccccc2)cc(-c2ccccc2)n1,n,n,n,x,n,x,x,x
CC12CCC(C/C1=N\OC(=O)c1ccc(F)cc1)C2(C)C (stereo not given),66,n,71,n,71,64,67,78
O=C(COC(=O)c1ccc(Br)cc1)NCc1ccc(F)cc1,n,n,n,n,n,x,x,x
O=C(O)CC1S/C(=N/N=C/C2CC=CCC2)NC1=O (stereo not given),n,n,n,n,n,x,x,x
COc1ccccc1-[n+]1c(C)cc(/C=C2\Sc3ccccc3N2C)cc1C,57,n,75,x,70,77,60,72
CCOc1ccccc1N1CCN(C(=O)Nc2ccc(Cl)c(Cl)c2)CC1,48.4,n,n,n,58.1,37.2,x,50.5
O=C(CC1(CC(=O)N2CCOCC2)CCCC1)Nc1ccc(F)cc1,n,n,n,x,n,x,x,x
Cc1ccc(/C=C2/Sc3ccc(C(=O)N4CCN(C)CC4)cc3NC2=O)cc1,n,n,n,n,n,x,x,x
COC(=O)c1c(NC(=O)c2cccc(S(=O)(=O)N3CCN(C)CC3)c2)sc(C)c1C,57,n,n,x,55,42,x,47
COc1ccc(-c2n[nH]c(C)c2-c2ccc(Cl)cc2)c(O)c1,n,n,n,n,n,x,x,x
Cc1cccc(NC(=O)c2cnn(-c3ccccc3)c2C)c1C,n,n,n,n,n,x,x,x
SMILES,tim10-1 inh,NALP3 yeast inh,TIM10 inh,NALP1 yeast inh,tim23-1 inh,tim10-1 conf,TIM10 conf,tim23-1 conf
CC1CCN(C(=O)CSc2nc(C(C)C)nc3c2c(=O)n(C)c(=O)n3C)CC1,n,n,n,n,n,x,x,x
Cc1ccc(C2CC(=O)NC(SCc3ccccc3)=C2C#N)cc1 (stereo not given),n,n,n,n,n,x,x,x
C=CCn1c(-c2ccccc2OC)n[nH]c1=S,n,n,n,n,n,x,x,x
COc1ccccc1/C=C(\C#N)C(=O)c1cccn1C,43.2,n,n,n,58.5,n,x,50.1
O=c1ccc2cc3c(-c4ccccc4)coc3cc2o1,60,n,46,n,64,61,58,66
COc1ccc(C(=O)C[n+]2cc(-c3ccc(OC)cc3)n3c2CCCC3)cc1,n,n,n,n,n,x,x,x
Cc1cc(-c2n[nH]c(=S)n2/N=C/C(Cl)=C/c2ccccc2)n[nH]1,50.6,n,54.5,n,54.1,46.6,n,47.7
CC(C)(C)c1ccc(NC(=O)COC(=O)c2ccc([N+](=O)[O-])s2)cc1,x,x,x,n,x,x,x,x
CC1CC(C)(C)N2C(=O)C3(Nc4ccccc4S3)c3cccc1c32 (stereo not given),61.0,n,47.1,n,58.3,54.5,61.0,62.5
Cc1nn(-c2ccccc2)c(C)c1/C=N/Nc1nc2ccccc2[nH]1,45,n,48,n,52,n,n,41
Cc1ccc(C(=O)OCC(=O)N(C)c2ccccc2)c(C)c1,56.5,n,n,n,51.5,50.2,x,46.2
CC1CN(S(=O)(=O)c2cccc(C(=O)Nc3ccc(S(=O)(=O)Nc4ncccn4)cc3)c2)CC(C)O1 (stereo not given),x,x,x,n,x,x,x,x
Cc1ccc(/C(N)=N/OC(=O)c2ccc(F)cc2)cc1,59,n,67,n,68,55,69,65
c1cc(SC2CCCCC2)cc(-c2nc3cnccn3c2NC2CCCCC2)c1,n,n,n,x,n,x,x,x
CC(C)CC(=O)OCc1cn(-c2ccccc2)nn1,n,n,n,n,n,x,x,x
CCOC(=O)c1c2c(c(=S)n(-c3ccccc3)c1N)CCC2,54.0,n,n,n,58.2,37.0,x,66.8
Cc1ccc(Nc2nc(Cl)nc(N(C)C#N)n2)cc1,50,n,n,n,59,47,x,n
COc1ccccc1C/C(N)=N/OC(=O)c1ccc(C)c([N+](=O)[O-])c1,69,n,86,n,75,43,86,42
CCCc1cc(=O)oc2cc(OC(=O)CN3C(=O)NC4(CCCC4)C3=O)ccc12,n,n,n,x,n,x,x,x
N#C/C(=C/c1ccncc1)c1nc2ccccc2s1,59.5,n,69.7,n,80.0,40.1,67.2,78.6
